Results as given in PubChem BioAssay (EPA / NIEHS).
Active and inactive are the calls of the source. The calls were made as follows: active = hit-call score of the fitted dose curve at least 0.9, where 1 is the maximum; inactive = score below 0.9.

Assay: CEETOX_H295R_CORTISOL: CeeTox H295R High-throughput Steroidogenesis Assay for Cortisol (AID 2283438);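 also: cortisol secreted into medium quantified by LC-MS/MS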
Settings: actives raise or lower the signal
Summary of the method: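 Steroidogenesis in H295R, per modified OECD 456: 48 h forskolin (10 uM), then 48 h exposure, 0.1% DMSO. Cortisol by extraction and tandem MS; viability by MTT (570/650 nm); cytotoxic chemicals diluted and re-tested.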

**Q.** For CCCOC(=O)c1ccc(O)cc1, which AC50 is on record?
**A.** 79.4 µM (active)

**Q.** Which outcome does the source give for COC(=O)CCCCC(=O)OC here?
**A.** inactive

**Q.** Which outcome does the source give for C[C@@H]1C[C@H]2[C@@H]3CCC4=CC(=O)C=C[C@]4(C)[C@@]3(F)[C@@H](O)C[C@]2(C)[C@@]1(O)C(=O)COP(=O)(O)O here?
**A.** inactive

**Q.** Which AC50 does the source give for O=c1c(-c2ccc(O)cc2)coc2cc(O)ccc12 here?
**A.** 8.88 µM (active)

**Q.** Which outcome does the source give for OC1CCC(C2CCCCC2)CC1 (stereo unspecified) here?
**A.** inactive

**Q.** With Oc1cccc(O)c1 as the compound, how does the outcome read?
**A.** inactive

**Q.** Which AC50 does the source give for Nc1cccc2c(N)cccc12 here?
**A.** 5 µM (active)

**Q.** For O=C(O)c1ccccc1C(c1ccc(O)cc1)c1ccc(O)cc1, which outcome is on record?
**A.** inactive

**Q.** For CCCCCCCCCCCCCCCS(=O)(=O)Oc1ccccc1, which outcome is on record?
**A.** inactive

**Q.** For CC1=C(/C=C/C(C)=C/C=C/C(C)=C/C(=O)O)C(C)(C)CCC1, which outcome is on record?
**A.** inactive

**Q.** For CCc1nn(C2CCCCC2)c2cc(C3(C#N)CCC(C(=O)O)CC3)ccc12 (stereo unspecified), which outcome is on record?
**A.** inactive

**Q.** Which outcome does the source give for CCCCCCCCC(=O)O here?
**A.** inactive

**Q.** Which outcome does the source give for CCC(=C(c1ccc(O)cc1)c1ccc(OCCN(C)C)cc1)c1ccccc1 here?
**A.** inactive

**Q.** Which AC50 does the source give for COc1ccc([N+](=O)[O-])cc1N here?
**A.** 44.6 µM (active)

Assay: CEETOX_H295R_DOC: CeeTox H295R High-throughput Steroidogenesis Assay for DOC (AID 2283439)
Settings: actives raise or lower the signal
Summary of the method: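 H295R, fsk 10 uM ×48 h pre, cmpd ×48 h (0.1% DMSO). Media → MTBE extr. → LC-MS/MS, DOC. Bidirectional fit vs DMSO; MTT viability same wells, re-test diluted if <70%.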

**Q.** For CCCOC(=O)c1ccc(O)cc1, which AC50 is on record?
**A.** 26.8 µM (active)

**Q.** With COC(=O)CCCCC(=O)OC as the compound, how does the outcome read?
**A.** inactive

**Q.** Which outcome does the source give for C[C@@H]1C[C@H]2[C@@H]3CCC4=CC(=O)C=C[C@]4(C)[C@@]3(F)[C@@H](O)C[C@]2(C)[C@@]1(O)C(=O)COP(=O)(O)O here?
**A.** inactive

**Q.** For NC(=O)N(O)[C@@H]1C=C[C@H](Oc2cccc(Oc3ccc(F)cc3)c2)C1, which outcome is on record?
**A.** inactive

**Q.** Which AC50 does the source give for O=c1c(-c2ccc(O)cc2)coc2cc(O)ccc12 here?
**A.** 3.19 µM (active)

**Q.** For OC1CCC(C2CCCCC2)CC1 (stereo unspecified), which outcome is on record?
**A.** inactive

**Q.** For Oc1cccc(O)c1, which outcome is on record?
**A.** inactive

**Q.** For Nc1cccc2c(N)cccc12, which AC50 is on record?
**A.** 2.73 µM (active)

**Q.** For O=C(O)c1ccccc1C(c1ccc(O)cc1)c1ccc(O)cc1, which AC50 is on record?
**A.** 6.89 µM (active)

**Q.** For CCc1ccc(CCOc2ccc(CC3SC(=O)NC3=O)cc2)nc1 (stereo unspecified), which AC50 is on record?
**A.** 19.5 µM (active)

**Q.** Which AC50 does the source give for CCCCCCCCCCCCCCCS(=O)(=O)Oc1ccccc1 here?
**A.** 3.8 µM (active)

**Q.** For CC1=C(/C=C/C(C)=C/C=C/C(C)=C/C(=O)O)C(C)(C)CCC1, which AC50 is on record?
**A.** 7.19 µM (active)

**Q.** For CCc1nn(C2CCCCC2)c2cc(C3(C#N)CCC(C(=O)O)CC3)ccc12 (stereo unspecified), which outcome is on record?
**A.** inactive

**Q.** Which outcome does the source give for CCCCCCCCC(=O)O here?
**A.** inactive

**Q.** For CCC(=C(c1ccc(O)cc1)c1ccc(OCCN(C)C)cc1)c1ccccc1, which outcome is on record?
**A.** inactive

**Q.** For COc1ccc([N+](=O)[O-])cc1N, which AC50 is on record?
**A.** 10.6 µM (active)

Assay: CEETOX_H295R_ESTRADIOL: CeeTox H295R High-throughput Steroidogenesis Assay for Estradiol (AID 2283440);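 also: estradiol secreted into medium quantified by LC-MS/MS after dansyl derivatisation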
Settings: actives raise or lower the signal
Summary of the method: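 H295R adrenocortical cells were prestimulated with 10 uM forskolin for 48 h, then exposed to test chemical in 0.1% DMSO for 48 h. Medium estradiol was extracted with MTBE, dansyl-derivatized and quantified by HPLC-MS/MS; bidirectional fit versus DMSO.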

**Q.** With CCCOC(=O)c1ccc(O)cc1 as the compound, how does the outcome read?
**A.** inactive

**Q.** With C[C@@H]1C[C@H]2[C@@H]3CCC4=CC(=O)C=C[C@]4(C)[C@@]3(F)[C@@H](O)C[C@]2(C)[C@@]1(O)C(=O)COP(=O)(O)O as the compound, how does the outcome read?
**A.** inactive

**Q.** Which outcome does the source give for CC#C[C@]1(O)CC[C@H]2[C@@H]3CCC4=CC(=O)CCC4=C3[C@@H](c3ccc(N(C)C)cc3)C[C@@]21C here?
**A.** inactive

**Q.** For O=c1c(-c2ccc(O)cc2)coc2cc(O)ccc12, which outcome is on record?
**A.** inactive

**Q.** Which outcome does the source give for CN1CCC[C@H]1c1cccnc1 here?
**A.** inactive

**Q.** Which outcome does the source give for OC1CCC(C2CCCCC2)CC1 (stereo unspecified) here?
**A.** inactive

**Q.** With Oc1cccc(O)c1 as the compound, how does the outcome read?
**A.** inactive

**Q.** For Nc1cccc2c(N)cccc12, which outcome is on record?
**A.** inactive

**Q.** For O=C(O)c1ccccc1C(c1ccc(O)cc1)c1ccc(O)cc1, which outcome is on record?
**A.** inactive

**Q.** For CCCCCCCCCCCCCCCS(=O)(=O)Oc1ccccc1, which outcome is on record?
**A.** inactive

**Q.** With CCc1nn(C2CCCCC2)c2cc(C3(C#N)CCC(C(=O)O)CC3)ccc12 (stereo unspecified) as the compound, how does the outcome read?
**A.** inactive

**Q.** With CCCCCCCCC(=O)O as the compound, how does the outcome read?
**A.** inactive

**Q.** For COc1ccc([N+](=O)[O-])cc1N, which outcome is on record?
**A.** inactive

Assay: CEETOX_H295R_ESTRONE: CeeTox H295R High-throughput Steroidogenesis Assay for Estrone (AID 2283441);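 also: estrone secreted into medium measured by LC-MS/MS after dansyl derivatization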
Settings: actives raise or lower the signal
Summary of the method: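 Forskolin-stimulated H295R cells are treated 48 h with chemical, and estrone in the medium is measured by LC-MS/MS. Activity is fitted in both directions relative to DMSO controls, with chemicals diluted until MTT viability reaches at least 70%.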

**Q.** With CCCOC(=O)c1ccc(O)cc1 as the compound, how does the outcome read?
**A.** inactive

**Q.** For C[C@@H]1C[C@H]2[C@@H]3CCC4=CC(=O)C=C[C@]4(C)[C@@]3(F)[C@@H](O)C[C@]2(C)[C@@]1(O)C(=O)COP(=O)(O)O, which outcome is on record?
**A.** inactive

**Q.** With CC#C[C@]1(O)CC[C@H]2[C@@H]3CCC4=CC(=O)CCC4=C3[C@@H](c3ccc(N(C)C)cc3)C[C@@]21C as the compound, how does the outcome read?
**A.** inactive

**Q.** For O=c1c(-c2ccc(O)cc2)coc2cc(O)ccc12, which outcome is on record?
**A.** inactive

**Q.** With CN1CCC[C@H]1c1cccnc1 as the compound, how does the outcome read?
**A.** inactive

**Q.** With Oc1cccc(O)c1 as the compound, how does the outcome read?
**A.** inactive

**Q.** With Nc1cccc2c(N)cccc12 as the compound, how does the outcome read?
**A.** inactive

**Q.** For O=C(O)c1ccccc1C(c1ccc(O)cc1)c1ccc(O)cc1, which outcome is on record?
**A.** inactive

**Q.** Which outcome does the source give for CCCCCCCCCCCCCCCS(=O)(=O)Oc1ccccc1 here?
**A.** inactive

**Q.** With CCc1nn(C2CCCCC2)c2cc(C3(C#N)CCC(C(=O)O)CC3)ccc12 (stereo unspecified) as the compound, how does the outcome read?
**A.** inactive

**Q.** For CCCCCCCCC(=O)O, which outcome is on record?
**A.** inactive

**Q.** Which outcome does the source give for COc1ccc([N+](=O)[O-])cc1N here?
**A.** inactive

Assay: CEETOX_H295R_PROG: CeeTox H295R High-throughput Steroidogenesis Assay for Progesterone (PROG) (AID 2283442);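 as to AC50: human H295R adrenal cells primed with 10 µM forskolin before dosing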
Settings: actives raise or lower the signal
Summary of the method: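 H295R human adrenal cells were prestimulated with 10 uM forskolin for 48 h, then exposed to test chemical (0.1% DMSO final) for 48 h. Medium progesterone was MTBE-extracted and quantified by HPLC-MS/MS, with bidirectional fitting against DMSO.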

**Q.** For CCCOC(=O)c1ccc(O)cc1, which AC50 is on record?
**A.** 5.71 µM (active)

**Q.** Which outcome does the source give for COC(=O)CCCCC(=O)OC here?
**A.** inactive

**Q.** Which outcome does the source give for C[C@@H]1C[C@H]2[C@@H]3CCC4=CC(=O)C=C[C@]4(C)[C@@]3(F)[C@@H](O)C[C@]2(C)[C@@]1(O)C(=O)COP(=O)(O)O here?
**A.** inactive

**Q.** With CC#C[C@]1(O)CC[C@H]2[C@@H]3CCC4=CC(=O)CCC4=C3[C@@H](c3ccc(N(C)C)cc3)C[C@@]21C as the compound, how does the AC50 read?
**A.** 3.9 µM (active)

**Q.** With NC(=O)N(O)[C@@H]1C=C[C@H](Oc2cccc(Oc3ccc(F)cc3)c2)C1 as the compound, how does the outcome read?
**A.** inactive

**Q.** For O=c1c(-c2ccc(O)cc2)coc2cc(O)ccc12, which AC50 is on record?
**A.** 4.62 µM (active)

**Q.** For c1ccc2cc3c(ccc4ccccc43)cc2c1, which outcome is on record?
**A.** inactive

**Q.** For O=[N+]([O-])c1ccc(O)cc1, which outcome is on record?
**A.** inactive

**Q.** Which outcome does the source give for CN1CCC[C@H]1c1cccnc1 here?
**A.** inactive

**Q.** Which outcome does the source give for OC1CCC(C2CCCCC2)CC1 (stereo unspecified) here?
**A.** inactive

**Q.** With Oc1cccc(O)c1 as the compound, how does the outcome read?
**A.** inactive

**Q.** For Nc1cccc2c(N)cccc12, which AC50 is on record?
**A.** 2.44 µM (active)

**Q.** Which AC50 does the source give for O=C(O)c1ccccc1C(c1ccc(O)cc1)c1ccc(O)cc1 here?
**A.** 10.2 µM (active)

**Q.** Which AC50 does the source give for CCc1ccc(CCOc2ccc(CC3SC(=O)NC3=O)cc2)nc1 (stereo unspecified) here?
**A.** 32.2 µM (active)

**Q.** Which AC50 does the source give for CCCCCCCCCCCCCCCS(=O)(=O)Oc1ccccc1 here?
**A.** 4.08 µM (active)

**Q.** For CC1=C(/C=C/C(C)=C/C=C/C(C)=C/C(=O)O)C(C)(C)CCC1, which AC50 is on record?
**A.** 8.11 µM (active)

**Q.** For c1ccc2c(c1)ccc1ccccc12, which outcome is on record?
**A.** inactive

**Q.** For CCc1nn(C2CCCCC2)c2cc(C3(C#N)CCC(C(=O)O)CC3)ccc12 (stereo unspecified), which outcome is on record?
**A.** inactive

**Q.** For CCCCCCCCC(=O)O, which outcome is on record?
**A.** inactive

**Q.** With CCC(=C(c1ccc(O)cc1)c1ccc(OCCN(C)C)cc1)c1ccccc1 as the compound, how does the outcome read?
**A.** inactive

**Q.** Which AC50 does the source give for COc1ccc([N+](=O)[O-])cc1N here?
**A.** 14.2 µM (active)
